# CYP2C19 inh: human CYP2C19 inhibition; 96,000 tested, 21% active; P33261; inhibition, % at 5 µM; CYP2C19 Supersomes, luciferin-H EGE luminescence, 30 min;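 active = CYP2C19 inhibition above a set limit at 5 µM in the primary screen, cut at about 50% in these data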;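 also: plate controls were negative control wells for no effect and 2.5 mM tranylcypromine positive control for full effect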
# CYP2C9 inhib: blocks human cytochrome P450 2C9. CYP2C9 Supersomes, luciferin-H conversion, luminescence. inhibition, % at 5 µM. 96,000 tested, 20% active. AID 777;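 active = blocking of liver enzyme CYP2C9 beyond about 50% at 5 µM, limit read from the data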
# Target sequence (P11712 whole entry, looked up): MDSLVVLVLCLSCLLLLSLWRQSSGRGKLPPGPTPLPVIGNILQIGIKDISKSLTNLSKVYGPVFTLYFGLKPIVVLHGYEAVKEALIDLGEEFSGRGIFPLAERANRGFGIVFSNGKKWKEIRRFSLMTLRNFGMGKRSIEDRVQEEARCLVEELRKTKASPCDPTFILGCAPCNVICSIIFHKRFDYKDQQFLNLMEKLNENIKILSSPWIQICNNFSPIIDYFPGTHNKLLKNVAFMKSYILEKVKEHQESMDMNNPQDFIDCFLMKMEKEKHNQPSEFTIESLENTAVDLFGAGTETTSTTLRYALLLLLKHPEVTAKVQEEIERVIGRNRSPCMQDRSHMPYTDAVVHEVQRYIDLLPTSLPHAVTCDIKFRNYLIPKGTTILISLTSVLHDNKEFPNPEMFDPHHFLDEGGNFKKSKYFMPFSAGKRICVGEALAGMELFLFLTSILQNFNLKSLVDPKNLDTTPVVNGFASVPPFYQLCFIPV
# PostGolgi yeast: growth inhibition of a yeast mutant, post-Golgi transport screen; 98,000 tested, 0.9% active; inhibition, % at 10 µM; post-Golgi transport phenotypic cell assay;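 also: yeast cells grown in 1536-well plates; yeast grown about 18 h at 30C before absorbance read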
# PostGolgi ctrl: growth of the yeast control strain, post-Golgi counter-screen; efflux-deficient yeast background strain, growth absorbance A615, 16 h; inhibition, % at 10 µM; 98,000 tested, 5% active
# CYP2C9 activ: CYP2C9 (human) activation; AID 1024; activation factor at 5 µM; 96,000 tested, 1.4% active; recombinant CYP2C9, luciferin-H conversion, luminescence; hits give high values; factor 1 = untreated enzyme, 0 = blocked;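 active = activation factor of 2 or more for CYP2C9 at a 5 µM dose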;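 also: 0 = sulfaphenazole-blocked wells and 1 = vehicle-only wells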
# CYP2C19 activ: cytochrome P450 2C19 (human) activation. P33261. recombinant CYP2C19, luciferin-H EGE luminescence; hits give high values; 0 = fully inhibited enzyme, 1 = untreated enzyme. activation factor at 5 µM. 96,000 tested, under 10 active. AID 1025;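 active = activation factor of at least 2 at 5 µM in the primary screen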;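 also: 0 = wells with 2.5 mM tranylcypromine and 1 = vehicle-only wells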
# An asterisk follows results filed as active; nt = no result shown. Most compounds without a hit are left out; they make up all but 32% or so of the library. Rule as the data show it, unless noted: active = inhibition above about 30%; inactive = the rest.
SMILES,CYP2C19 inh,CYP2C9 inhib,PostGolgi yeast,PostGolgi ctrl,CYP2C9 activ,CYP2C19 activ
Cc1ccc(-c2nc3sc4c(c3c(=O)n2N)CCCC4)cc1,22.6,58.3*,2.5,23.5,0.4,0.8
CN(C)C(CNS(=O)(=O)c1ccc(Br)cc1)c1cccnc1 (stereo not given),nt,nt,2.8,4.8,nt,nt
CCOC(=O)Cc1csc(NC(=O)c2ccc(Br)s2)n1,77.7*,99.5*,-9.0,4.9,0,0.2
CCCCOc1ccc(C(=O)N2CCC(C)CC2)cc1,69.5*,53.8*,11.0,16.7,0.5,0.3
O=c1cc(CN2CCc3ccccc32)nc2sccn12,56.7*,67.4*,-5.3,1.3,0.3,0.4
OC(Cn1nnc2ccccc21)Cn1c(C(F)(F)F)nc2ccccc21 (stereo not given),34.9,57.3*,2.7,2.1,0.4,0.7
CC(=O)Nc1ccc(S(=O)(=O)n2cnc3ccccc32)cc1,31.1,13.4,-1.9,0.3,0.9,0.7
COc1ccccc1CNC(=O)C1CC(=O)N(C2CCCC2)C1 (stereo not given),0.2,12.1,-2.5,6.4,0.9,1
CC(=O)c1c(C)[nH]c(C(=O)COc2ccc(C#N)cc2)c1C,17.9,34.8,3.3,32.0*,0.7,0.8
O=C1CCCCCC1C1(O)C(=O)Nc2ccc(Br)cc21 (stereo not given),52.3*,-9.4,-7.8,-0.8,1.1,0.5
Cc1onc(-c2ccccc2)c1C(=O)Nc1nc(-c2ccc(F)c(F)c2)cs1,78.8*,67.8*,7.0,10.2,0.3,0.2
COc1ccc(NC(=O)CCC(=O)OC(C(=O)c2ccccc2)c2ccccc2)cc1 (stereo not given),24.7,-0.3,0.3,7.2,1,0.8
CC1CCN(C(=O)Cn2c(=O)n(Cc3ccc4c(c3)OCO4)c(=O)c3ccccc32)CC1,22.1,53.6*,12.3,8.6,0.5,0.8
O=C(NCc1ccco1)c1cc(C(=O)C2CC2)c[nH]1,15.0,14.3,12.2,-0.3,0.9,0.8
CN(Cc1ccccc1)C1CC(=O)N(c2ccc(C(=O)O)cc2)C1=O (stereo not given),-1.1,1.3,-2.2,42.4*,1,1
CCCCN(C)CCNC(=O)Cn1c(=O)sc2ccccc21,-6.9,-5.3,-4.6,1.4,1.1,1.1
CC(=O)Nc1ccccc1-c1nc2ccccc2nc1OCC(=O)c1ccc2ccccc2c1,19.9,67.9*,2.6,15.6,0.3,0.8
COc1ccc(C2C(=O)N(CCc3ccccc3)CC(=O)N2C2CCCC2)cc1 (stereo not given),22.3,12.4,-3.3,7.0,0.9,0.8
O=C1C2Sc3[nH]c(=O)sc3C(c3ccccc3)C2C(=O)N1c1ccc(Cl)cc1 (stereo not given),67.2*,52.3*,-19.0,6.3,0.5,0.3
O=C(/C=C\Nc1cccc(F)c1)c1cccs1,55.3*,19.9,-13.1,-1.8,0.8,0.4
Cc1ccccc1Oc1ncnc2sccc12,35.8,-11.8,-0.8,4.5,1.1,0.6
Cc1cccc(C)c1NS(=O)(=O)c1c(C)[nH]c(=O)[nH]c1=O,-14.8,5.0,2.2,5.3,0.9,1.1
O=C(OCCN1CCCCC1)c1ccccc1Cl,59.6*,1.2,2.7,6.4,1,0.4
O=C(O)CCc1ncc(C(F)(F)F)cc1Cl,-3.1,1.0,5.8,24.6,1,1
O=C(CN1CCN(c2ccccc2)CC1)Nc1ccccc1C(F)(F)F,26.3,27.1,3.5,23.8,0.7,0.7
SMILES,CYP2C19 inh,CYP2C9 inhib,PostGolgi yeast,PostGolgi ctrl,CYP2C9 activ,CYP2C19 activ
Cc1ccccc1C(=O)c1cccn1CC(=O)NCc1ccc2c(c1)OCO2,61.7*,73.7*,-3.6,8.0,0.3,0.4
Cn1c(=O)c2c(nc(-n3ccnc3)n2Cc2ccccc2)n(C)c1=O,4.4,0.3,-3.4,0.3,1,1
O=C(c1nn(Cc2ccccc2)c(=O)c2ccccc12)N1CCN(c2ccccn2)CC1,32.7,44.4,13.8,18.2,0.6,0.7
OC(CN1c2ccccc2Sc2ccccc21)Cn1nnc2ccccc21 (stereo not given),99.6*,99.5*,9.8,47.0*,0,0
COc1ccc(NC(=O)c2cc3cc(OC)ccc3oc2=N)cc1,26.0,21.2,73.1*,77.5*,0.8,0.7
Cc1cc(SCCC(=O)O)nc2c(C)cccc12,6.5,17.1,-1.1,9.8,0.8,0.9
COC(=O)c1ccccc1NC(=O)C1CCCC1,57.1*,-39.3,-2.6,-1.5,1.4,0.4
O=C(NCc1ccncc1)Nc1cccc(Cl)c1,89.8*,81.2*,-0.3,3.3,0.2,0.1
N#Cc1nc(Cc2ccccc2)oc1N1CCN(c2cccc(Cl)c2)CC1,28.1,42.1,-5.9,-8.8,0.6,0.7
COC(=O)c1ccc(Oc2coc3cc(OCc4cnn(-c5ccccc5)c4)ccc3c2=O)cc1,10.6,9.9,-13.5,-7.1,0.9,0.9
COCCCN(C(=O)c1ccco1)c1nc(-c2cc(OC)ccc2OC)cs1,49.8,75.7*,-1.2,9.6,0.2,0.5
CCC(C)(CC(=O)N(C)CCC#N)c1ccccc1 (stereo not given),44.8,17.7,4.0,2.7,0.8,0.6
Cc1ccc(C(=O)CSc2nnnn2C(C)C)c(C)c1,76.7*,34.5,-3.0,6.2,0.7,0.2
Cc1nc(NCc2ccco2)c2c3c(sc2n1)CCC3,17.6,22.1,-1.1,-0.5,0.8,0.8
Cc1cccc(OC(C)C(=O)N(Cc2cccs2)C2CCS(=O)(=O)C2)c1C (stereo not given),95.0*,38.4,-8.2,-4.2,0.6,0.1
O=c1c(Cl)c(N2CCN(S(=O)(=O)c3ccc(F)cc3)CC2)cnn1-c1cccc(Cl)c1,10.9,18.9,-3.8,22.2,0.8,0.9
CC1=CC(=O)C=CC1(C)C(Cl)Cl (stereo not given),-17.6,-11.6,-0.5,8.2,1.1,1.2
Clc1ccc(/C=C/c2nc3ccccc3[nH]2)c(Cl)c1,31.7,14.4,24.3,75.3*,0.9,0.7
N#CC(C(=O)NCCc1ccccc1)c1nc2ccccc2nc1N1CCCCC1 (stereo not given),12.9,29.5,-8.4,25.3,0.7,0.9
COc1cc(/C=N/Nc2nc(N3CCCC3)nc(N3CCCC3)n2)ccc1O,20.3,26.3,-5.9,-0.7,0.7,0.8
Cc1c(C(C)NC(=O)Nc2ccc(F)cc2F)cnn1C (stereo not given),-15.7,-15.8,3.1,-0.8,1.2,1.2
Cc1cc(C)n(-c2nnc3n2N=C(c2ccccc2)CS3)n1,51.0*,23.3,-7.6,0.5,0.8,0.5
CCOC(=O)c1ccccc1NS(=O)(=O)c1ccccc1,98.3*,-51.7,-2.9,36.5*,1.5,0
CCOC(=O)c1cc(-c2ccc(/C=N\n3cnnc3)o2)ccc1Cl,21.9,66.5*,-5.3,3.3,0.3,0.8
Cc1nc(N)c(C#N)c(-c2ccccc2Cl)c1C,9.7,-29.0,0.0,2.9,1.3,0.9

# Screening data (PubChem BioAssay)
